# Measured values as given in PubChem BioAssay.
# Biological target: Alpha-bungarotoxin (Bungarus multicinctus) (UniProt P60615)
# Test: compounds binding labelled alpha-BTX control protein – biochemical, small-molecule microarray, Alexa647 label, 635/667 nm fluorescence, artefact control for SMM control protein annotation, profiling panel (AID 1117)
# Conditions: alpha-BTX-A647 binding fluorescence, higher = more signal
# Sequence of Alpha-bungarotoxin (Bungarus multicinctus) (P60615 whole entry, looked up): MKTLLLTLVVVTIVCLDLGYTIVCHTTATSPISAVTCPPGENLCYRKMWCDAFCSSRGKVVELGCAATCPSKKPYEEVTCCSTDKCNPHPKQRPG
row,Compound,composite z-score
1,CC(CO)N1C(=O)[C@@H]2C3C(=O)OCCC/C=C\[C@H]3OC23C=CCN(C(C)(C)C)C(=O)[C@@H]13 (stereo not given in full),0.149
2,CN1C(=O)C2C=CC(C(O)c3ccccc3)N(N(c3ccccc3)c3ccccc3)C2C1=O (stereo not given),0.514
3,C=CCOC(=O)[C@H]1[C@@H]2C(=O)O[C@@H](c3ccccc3)[C@@H](c3ccccc3)N2[C@@H](c2ccc(OCCOC(=O)[C@@H]3C[C@@H]4C(=O)N[C@@H](CCCCNC(C)=O)C(=O)N4[C@@H]3c3ccc(O)cc3)cc2)[C@]12C(=O)Nc1ccccc12,2.51
4,C[C@H]1C2[C@H](Cc3ccccc3)NC(=O)[C@]23C(=O)N[C@H](Cc2ccccc2)C(=O)N2CCC[C@H]2C(=O)NC/C=C\C/C=C/C3[C@@H]2O[C@]12C (stereo not given in full),1.18
5,CC(C)C(O)C1C=CC2C(=O)NC(=O)C2N1Nc1ccc(Cl)cc1Cl (stereo not given),0.712
6,COC(=O)C(CC#Cc1ccc2c(c1)[C@]1(C(=O)N2)[C@H](C(=O)Nc2nc3ccccc3s2)[C@H]2C(=O)O[C@H](c3ccccc3)[C@H](c3ccccc3)N2[C@@H]1c1ccc(O)cc1)C(=O)OC,0.982
7,CC(C)C(O)C1C=CC2C(=O)N(c3ccccc3)C(=O)C2N1Nc1ccc([N+](=O)[O-])cc1 (stereo not given),0.801
8,CC(C)C[C@@H]1NC(=O)[C@@H]2C[C@H](C(=O)NCc3ccc(F)cc3)[C@H](c3cccc(OCCO)c3)N2C1=O,-0.41
9,CCCC[C@H]1OB(O)C[C@H]2C1=C(COC)C[C@H]1C(=O)N(C)C(=O)[C@H]12,1.16
10,COCCOC(=O)N1C(=O)[C@@]2(c3cc(C#Cc4ccc(OC)cc4)ccc31)[C@H](c1ccccc1OCCO)N1[C@H](c3ccccc3)[C@H](c3ccccc3)OC(=O)[C@H]1[C@@H]2C(=O)NC[C@H](O)c1ccccc1,1.86
11,CCOC(=O)C[C@H]1[C@H](OC(=O)c2ccc(C(=O)c3ccccc3)cc2)[C@@H](NC(=O)c2ccccc2)c2cc(OCCCO)ccc2N1C(=O)c1ccc2ccccc2n1,0.635
12,O=C(c1ccccc1)N1C(=O)[C@@]2(Cc3ccccc31)N=C(c1ccc(OCCCO)cc1)O[C@H]2c1ccccc1,0.902
13,Cc1ccc(N2C(=O)c3ccccc3[C@@H](C(=O)NC3CC3)[C@@H]2c2ccc(CO)cc2)nc1,-1.36
14,[N-]=[N+]=Nc1ccccc1[C@@H]1OC(c2ccc(OCCCO)cc2)=N[C@]1(CCS(=O)(=O)c1ccccc1)C(N)=O,0.992
15,COC(=O)C(CC#Cc1ccc2c(c1)[C@]1(C(=O)N2)[C@H](C(=O)Nc2nc3ccccc3s2)[C@H]2C(=O)O[C@H](c3ccccc3)[C@H](c3ccccc3)N2[C@@H]1c1ccccc1OCCO)C(=O)OC,2.31
16,CCOC(=O)C[C@H]1[C@H](OC(=O)c2ccc(C(=O)c3ccccc3)cc2)[C@@H](NC(=O)CC(C)C)c2cc(OCCCO)ccc2N1C(=O)c1ccc2ccccc2n1,0.719
17,C=CC[C@]1(C(=O)NCc2ccccc2)N=C(c2ccc(OCCCO)cc2)O[C@H]1c1ccccc1N=[N+]=[N-],1.65
18,OCCCC1=CC(c2cccs2)N(Cc2cc3c(cc2Br)OCO3)CC1 (stereo not given),1.36

row,Compound,composite z-score
1,COc1ccc(C#Cc2ccc3c(c2)[C@]2(C(=O)N3)[C@H](C(=O)Nc3nc4ccccc4s3)[C@H]3C(=O)O[C@H](c4ccccc4)[C@H](c4ccccc4)N3[C@@H]2c2ccc(O)cc2)cc1,1.66
2,NC(=O)[C@@H]1[C@H]2C(=O)O[C@H](c3ccccc3)[C@H](c3ccccc3)N2[C@H](c2ccc(O)cc2)[C@@]12C(=O)Nc1ccccc12,-0.674
3,CCCCC(CC)C(O)C1C=CC2C(=O)N(Cc3ccccc3)C(=O)C2N1n1cnnc1 (stereo not given),0.308
4,O=C1O[C@H](c2ccccc2)[C@H](c2ccccc2)N2[C@H]1[C@@H](C(=O)N1CCCCCCC1)[C@]1(C(=O)Nc3ccc(C#CCCO)cc31)[C@H]2c1ccccc1OCCO,4.84
5,C=CCNC(=O)[C@H]1[C@@H]2C(=O)O[C@@H](c3ccccc3)[C@@H](c3ccccc3)N2[C@@H](c2ccccc2OCCO)[C@]12C(=O)Nc1ccc(C#CCCO)cc12,0.365
6,COc1ccc(C#Cc2ccc3c(c2)[C@]2(C(=O)N3)[C@H](c3ccccc3OCCO)N3[C@H](c4ccccc4)[C@H](c4ccccc4)OC(=O)[C@H]3[C@@H]2C(=O)Nc2nc3ccccc3s2)cc1,1.62
7,CN1C(=O)C2C=CC(C(O)C3CC=CCC3)N(N(c3ccccc3)c3ccccc3)C2C1=O (stereo not given),0.141
8,O=C1O[C@@H](c2ccccc2)[C@@H](c2ccccc2)N2[C@@H](c3ccccc3OCCO)[C@]3(C(=O)Nc4ccccc43)[C@@H](C(=O)Nc3nc4ccccc4s3)[C@H]12,1.56
9,O=C1NC(=O)C2C1C=CC(C(O)c1cc(C(F)(F)F)cc(C(F)(F)F)c1)N2Nc1ccccn1 (stereo not given),0.143
10,O=C(N1CCCCC1)[C@]1(Cc2ccccc2)N=C(c2ccc(OCCCO)cc2)O[C@@H]1c1ccccc1,0.977
11,CC(C)c1ccc(NN2C(C(O)c3ccc(B(O)O)cc3)C=CC3C(=O)N(c4ccccc4)C(=O)C32)cc1 (stereo not given),1.27
12,NC(=O)NCC#Cc1ccc2c(c1)[C@]1(C(=O)N2)[C@H](c2ccc(O)cc2)N2[C@H](c3ccccc3)[C@H](c3ccccc3)OC(=O)[C@H]2[C@@H]1C(=O)O,-0.27
13,Cc1ccccc1C(O)C1C=CC2C(=O)N(c3ccccc3)C(=O)C2N1Nc1ccc(C(C)C)cc1 (stereo not given),1.16
14,COc1ccc(CCNC(=O)[C@@H]2c3ccccc3C(=O)N(Cc3ccccc3Cl)[C@H]2c2ccc(CO)cc2)cc1,-0.473
15,O=C(NC1CC1)[C@@H]1c2ccccc2C(=O)N(Cc2ccccc2Cl)[C@H]1c1ccc(CO)cc1,0.759
16,Cc1nc2cc(Br)ccc2c(=O)o1,0.206
17,CCN(CC)c1ccc(N2CC=CC34O[C@@H]5C=CCCOC(=O)C5[C@H]3C(=O)N(CCCCCCO)[C@@H]4C2=O)cc1 (stereo not given in full),-0.419
